# Structures can show the parent of a compound that is named as a salt.
# Columns and labels:
# Test in all cases: thermal shift delta Tm vs DMSO control; higher = stronger stabilization (binding)
# Conditions in all cases: 12.5 µM; protein concentration 2 µM
# [1] = tested on: LOC_OS01G01410-cb001
# Outline: (§1)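 Thermal shift values come from differential scanning fluorimetry on purified rice kinase domains made in E. coli, with melting temperatures obtained from Boltzmann fits. Samples of 19.5 μl held 2 μM kinase, 100 mM potassium phosphate pH 7.5, 150 mM NaCl, 10% glycerol, 5 × SYPRO Orange and compound in DMSO, and were heated from 25°C to 95°C at 0.05°C/s. Each shift is a triplicate mean relative to the DMSO-only protein sample.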
# [2] = tested on: LOC_OS01G02750-cb003
# Outline: as §1
# [3] = tested on: LOC_OS01G10900-cb004
# Outline: as §1
# [4] = tested on: LOC_OS01G13800-cb001
# Outline: as §1
# [5] = tested on: LOC_OS01G14860-cb001
# Outline: as §1
# [6] = tested on: LOC_OS01G21960-cb002
# Outline: as §1
# [7] = tested on: LOC_OS01G39600-cb002
# Outline: as §1
# [8] = tested on: LOC_OS01G48390-cb002
# Outline: as §1
# [9] = tested on: LOC_OS01G51400-cb002
# Outline: as §1
# [10] = tested on: T1, LOC_OS01G52050-cb004
# T1 sequence (whole entry): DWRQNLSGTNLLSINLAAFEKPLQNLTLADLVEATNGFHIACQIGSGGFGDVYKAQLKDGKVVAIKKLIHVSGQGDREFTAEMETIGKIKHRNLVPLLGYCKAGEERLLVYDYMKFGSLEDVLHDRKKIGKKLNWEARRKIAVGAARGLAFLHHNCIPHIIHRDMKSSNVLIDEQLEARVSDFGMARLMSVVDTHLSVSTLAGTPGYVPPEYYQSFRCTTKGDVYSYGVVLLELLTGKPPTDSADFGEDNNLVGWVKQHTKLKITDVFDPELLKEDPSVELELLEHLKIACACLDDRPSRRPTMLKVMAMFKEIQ
# Outline: as §1
# [11] = tested on: LOC_OS01G57100-cb003
# Outline: as §1
# [12] = tested on: LOC_OS01G60330-cb001
# Outline: as §1
# [13] = tested on: LOC_OS01G60700-cb002
# Outline: as §1
# [14] = tested on: LOC_OS01G63280-cb003
# Outline: as §1
# [15] = tested on: LOC_OS01G67340-cb003
# Outline: as §1
# [16] = tested on: LOC_OS01G70970-cb002
# Outline: as §1
# [17] = tested on: LOC_OS02G07810-cb001
# Outline: as §1
# [18] = tested on: LOC_OS02G08530-cb003
# Outline: as §1
# [19] = tested on: LOC_OS02G14120-cb001
# Outline: as §1
# [20] = tested on: LOC_OS02G17970-cb001
# Outline: as §1
# 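Note: purified Escherichia coli-expressed rice kinase domain construct.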
SMILES,thermal shift delta Tm [1] [°C],thermal shift delta Tm [2] [°C],thermal shift delta Tm [3] [°C],thermal shift delta Tm [4] [°C],thermal shift delta Tm [5] [°C],thermal shift delta Tm [6] [°C],thermal shift delta Tm [7] [°C],thermal shift delta Tm [8] [°C],thermal shift delta Tm [9] [°C],thermal shift delta Tm [10] [°C],thermal shift delta Tm [11] [°C],thermal shift delta Tm [12] [°C],thermal shift delta Tm [13] [°C],thermal shift delta Tm [14] [°C],thermal shift delta Tm [15] [°C],thermal shift delta Tm [16] [°C],thermal shift delta Tm [17] [°C],thermal shift delta Tm [18] [°C],thermal shift delta Tm [19] [°C],thermal shift delta Tm [20] [°C]
"C[C@H](Nc1ncnc2nc[nH]c12)c1cc2cccc(Cl)c2c(=O)n1-c1ccccc1 [Duvelisib (IPI-145, INK1197)]",-0.46,0.34,0.09,-0.35,0.37,0.25,-0.51,1.02,0.38,0.47,-0.45,0.3,1.43,0.2,0.06,0.33,0.73,0.77,0.47,0.68
COc1cc2nccc(Oc3ccc(NC(=O)c4cn(C(C)C)c(=O)n(-c5ccc(F)cc5)c4=O)cc3F)c2cc1OC,0.17,1.65,-0.15,0.61,0.98,0.2,0.41,0.32,0.13,4.45,0.85,0.41,0.47,-0.09,0.68,0.8,-0.36,0.66,8.24,1.66
CN1CCN(S(=O)(=O)c2ccc(-c3cnc(N)c(C(=O)Nc4cccnc4)n3)cc2)CC1,4.52,1.3,0.3,0.58,7.62,1.87,0.71,0.96,-0.02,1.17,1.13,1.53,1.31,0.13,0.5,1.05,0.28,1.13,2.21,-0.31
COc1cc(N2CCC(N(C)C)CC2)ccc1Nc1ncc(Cl)c(Nc2ccccc2P(C)(C)=O)n1,0.42,-0.8,0.79,-0.94,0.31,1.95,-6.92,0.54,0.25,3.85,4.55,0.43,0.89,0.32,1.45,4.81,0.65,5.8,10.2,0.5
CCCNC(=O)c1cn2ncnc(Nc3cc(C(=O)NC4CC4)ccc3C)c2c1C,0.17,0.08,-0.05,-0.27,0.01,-0.06,0.07,-0.01,0.04,0.26,0.66,0.41,0.99,0.33,0.18,0.12,0.08,0.8,0.54,-0.21
O=C1NCCc2[nH]c(-c3ccncc3)cc21,0.69,-0.36,0.12,0.78,5.61,2.12,-0.24,0.48,0.19,1.31,1.88,1.38,0.92,0.5,1.42,0.32,0.78,2.64,1.75,0.79
Cc1c(NC(=O)c2ccc(C(C)(C)C)cc2)cccc1-c1cn(C)c(=O)c(Nc2ccc(C(=O)N3CCOCC3)cc2)n1,0.18,0.71,-1.08,0.18,-0.01,0.66,2.2,0.86,0.2,-0.23,1.59,0.51,1.36,0.36,-0.03,0.22,0.9,0.31,0,0.66
OCCn1cc(-c2ccc3c(c2)CC/C3=N\O)c(-c2ccncc2)n1,0.98,-2.29,0.31,0.39,0.01,0.47,0.93,0.73,0.39,-0.04,0.82,1.25,0.99,0.67,-0.31,0.26,1.43,1,0.49,0.48
Cc1ccc(C(=O)Nc2ccc(CN3CCN(C)CC3)c(C(F)(F)F)c2)cc1C#Cc1cnc2[nH]ncc2c1 [GZD824 Dimesylate],4.32,3.52,5.49,-0.24,6.49,1.24,22.8,2.71,0.45,3.71,1.83,4.46,1.12,16.6,2.51,5.22,0.8,3.54,4.33,0.61
O=C(NCCO)c1cccc(-c2cc(Nc3ccc(OC(F)(F)F)cc3)ncn2)c1,0.32,0.32,0.34,0.62,1.32,0.44,0.3,2.99,0.2,1.46,1.41,0.68,0.09,0.31,0.88,0.38,0.33,0.44,-0.05,0.95
CC[C@@H]1C(=O)N(C)c2cnc(Nc3ccc(C(=O)N[C@H]4CC[C@H](N5CCN(CC6CC6)CC5)CC4)cc3OC)nc2N1C(C)C [Volasertib (BI 6727)],0.74,0.38,0.15,0.22,0.21,0.37,0.25,0.32,0.11,0.22,1.58,2.49,0.62,0.08,1.23,0.17,0.23,1.87,-0.05,0.41
CN(C)C/C=C/C(=O)Nc1ccc(C(=O)Nc2cccc(Nc3ncc(Cl)c(-c4c[nH]c5ccccc45)n3)c2)cc1,4.03,6.62,0.47,1.95,7.28,4.75,2.35,3.99,1.75,9.77,4.58,12.2,2.21,1.68,4.17,11.9,1.36,5.36,10.1,1.88
CC(C)c1cnn2c(NCc3ccccc3-n3cccn3)nc(OC3CCCNC3)nc12 (stereo not given),0,1.24,0.29,0.99,0.39,1.47,-0.1,0.28,0.35,0.43,0.42,1.35,1.26,0.47,0.65,0.27,0.85,0.74,-0.11,2.44
"Cc1cc(Nc2ncnc3ccc(NC4=NC(C)(C)CO4)cc23)ccc1Oc1ccn2ncnc2c1 [Irbinitinib (ARRY-380, ONT-380)]",0.46,-5.11,0.3,-0.06,-1.49,-0.98,-4.96,-0.78,-3.07,1.03,1.92,0.15,-0.86,-1.49,-1.04,-0.85,-0.86,0.22,0.7,0.09
CCc1nc(-c2cccc(C)c2)c(-c2ccnc(NC(=O)c3ccccc3)c2)s1,0.24,0.26,0.38,-0.71,0.27,-0.03,0.93,0.28,0.2,0.24,0.93,1.03,1.53,0.61,0.22,0.22,0.98,0.24,0.43,0.22
CCN1CCN(Cc2ccc(C(=O)Nc3ccc(C)c(Oc4ccc5c(c4)CC(=O)N5)c3)cc2C(F)(F)F)CC1,0.03,1.85,2.1,0.59,0.51,1.73,-0.14,0.94,0.25,1.08,2.21,1.36,1.34,0.98,1.05,0.43,1.19,0.8,0.22,1.43
"CC[C@H](CO)Nc1nc(NCc2ccccc2)c2ncn(C(C)C)c2n1 [Roscovitine (Seliciclib,CYC202)]",1.5,0,0.05,0.22,0.12,0.12,0.5,0.22,0.03,0.24,0.43,0.99,0.89,0.16,-0.54,0.28,0.93,0.8,0.04,0.31
CCN(CC)CCNC(=O)c1c(C)[nH]c(/C=C2\C(=O)Nc3ccc(-c4csc(-c5ccccc5)n4)cc32)c1C [Amcasertib (BBI503)],3.77,0.02,5.39,-0.01,1.64,1.66,4.12,-0.28,0.02,-0.1,0.34,0.8,-0.11,0.21,0.03,0.3,-0.19,3.7,4.69,-0.15
COc1cc(Nc2ncc(F)c(Nc3ccc4c(n3)NC(=O)C(C)(C)O4)n2)cc(OC)c1OC [R406 (free base)],0.61,1.68,0.13,0.48,5.16,4.15,5.87,0.31,0.55,8.56,5.12,8.58,0.44,0.7,1,3.16,2.03,4.18,13,0.86
CC(C)Nc1cc(-c2c[nH]c(C(=O)N[C@H](CO)c3cccc(Cl)c3)c2)c(Cl)cn1,6.3,1.26,0.37,0.75,5.82,1.37,1.63,1.24,0.12,2.18,2.03,1.73,1.28,0.91,1.23,0.59,1.19,1.18,1.13,1.49
C=CC(=O)N[C@H]1CCOC[C@H]1Nc1ncc2cc(-c3c(Cl)c(OC)cc(OC)c3Cl)ccc2n1,0.19,-0.27,2.28,-0.14,0.4,0.24,-0.48,0.49,-0.01,1.84,2.49,-0.43,-0.29,-0.43,-0.17,-0.04,-1.01,0.62,0.55,-0.41
COc1cc2c(N3CCN(C(=O)Nc4ccc(OC(C)C)cc4)CC3)ncnc2cc1OCCCN1CCCCC1 [Tandutinib (MLN518)],0.23,1.12,0.43,0.92,0.05,0.83,0.57,-0.07,0.02,0.86,0.97,0.04,0.63,0.12,0.5,-0.15,0.79,0.33,0.24,-0.44
NC(=O)Nc1cc(-c2cccc(F)c2)sc1C(=O)N[C@H]1CCCNC1,0.37,5.35,0.3,0.24,0.9,3.38,0.2,0.65,0.08,11.6,4.78,1.93,0.65,0.86,0.78,1.89,1.56,5.46,8.74,0.89
O=C(Nc1cnn2ccc(N3CCC[C@@H]3c3cc(F)ccc3F)nc12)N1CC[C@H](O)C1 [Larotrectinib (LOXO-101) sulfate],-0.1,0.5,0.8,0.17,0.39,0.24,-0.28,1.09,-0.18,0.04,1.19,0.93,0.28,-0.24,0.23,0.22,0.18,0.6,3.12,0.72
CCCCCCCCCC(=O)CC(O)S(=O)(=O)O (stereo not given) [Sodium Houttuyfonate],0.56,-0.18,3.08,0.69,0.44,0.8,-0.35,0.2,0.12,0.07,1.15,0.04,0.03,0.07,0.28,0.09,0.29,0.25,-0.08,1.73

# Source: the supplement of paper PMC9694430
